Results reported in PubChem BioAssay (NCI).
About 79,000 compounds went through this panel and 15% of them were active in at least one assay; those are over-represented in the sample as a whole. Calls of active or inactive are those of the source. No stated cut-off is given here; in the data, active means growth inhibition above about 70%; inactive means the rest. Where a SMILES comes first, the peptide text is derived from it. [ ]: non-standard residue; d: D form. The star is where a group is joined. ξ: configuration not given here. Cbz = O=C(OCc1ccccc1)*; ξNva = CCCC(N)C(=O)O

Tests used:
[1] = NCI Yeast Anticancer Drug Screen. Data for the rad50 strain (AID 155);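 further: 0% = growth of vehicle-only cultures of the same strain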; details: S. cerevisiae rad50 strain growth inhibition; at 50.0 µM; stronger effect = higher value
Method in brief: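 Yeast carrying a defined DNA repair defect were exposed to test compounds, and growth was compared with vehicle-treated controls to give percent inhibition.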

[2] = NCI Yeast Anticancer Drug Screen. Data for the mec2-1 strain (AID 157); details: S. cerevisiae mec2-1 strain, at 50.0 µM, stronger effect = higher value
Method in brief: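 Growth inhibition is read against vehicle-treated controls after compound exposure of the mec2-1 yeast strain, which is defective in DNA damage repair or cell cycle control.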

[3] = NCI Yeast Anticancer Drug Screen. Data for the sgs1 mgt1 strain (AID 161);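 further: 0% = growth of cultures given vehicle only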; details: S. cerevisiae sgs1 mgt1 strain, at 50.0 µM, stronger effect = higher value
Method in brief: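 Yeast cells carrying a defined DNA-repair defect were exposed to test compounds. Growth inhibition was measured relative to vehicle-treated controls.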

[4] = NCI Yeast Anticancer Drug Screen. Data for the cln2 rad14 strain (AID 165);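 further: 0% = growth equal to vehicle treated cultures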; details: S. cerevisiae cln2 rad14 strain, at 50.0 µM, stronger effect = higher value
Method in brief: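 Growth inhibition, relative to vehicle-treated controls, is the read-out. The test organism is a yeast strain with defined genetic alterations, cln2 rad14.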

[5] = NCI Yeast Anticancer Drug Screen. Data for the bub3 strain (AID 167); details: S. cerevisiae bub3 mutant strain, at 50.0 µM, stronger effect = higher value
Method in brief: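 Compounds were applied to a genetically altered yeast strain carrying a cell-cycle control defect. Growth inhibition was scored against vehicle-treated controls.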

[6] = NCI Yeast Anticancer Drug Screen. Data for the mlh1 rad18 strain (AID 175); details: S. cerevisiae mlh1 rad18 strain growth inhibition; at 50.0 µM; stronger effect = higher value
Method in brief: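 Cells of a genetically altered yeast strain, deficient in DNA damage repair, were treated with compound. Their growth was then compared with that of vehicle-treated cultures to give inhibition.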

Measured: growth inhibition

NC(=O)c1[nH]c(N=Nc2ccc(S(N)(=O)=O)cc2)nc1N
inactive: [1] 28.6% | [2] 13.6% | [3] 15% | [4] -5.1% | [5] -15.7% | [6] 17.9%

CCOC(=O)c1ccc(N(N=O)C(C)C)cc1
inactive: [1] 5.3% | [2] 5.15% | [3] 9.6% | [4] -16% | [5] 1.25% | [6] 5.15%

OCCCCCCCCCCCO
inactive: [1] 16.9% | [2] 2.3% | [3] 4.35% | [4] -15.5% | [5] 12.6% | [6] -19.9%

COc1ccc(N=Nc2c(-c3ccccc3)nn(C(=O)CC(=O)Nc3ccc(OC)cc3)c2-c2ccccc2)cc1
inactive: [1] -17% | [2] -1.7% | [3] -0.8% | [4] -25.4% | [5] 11.7% | [6] -3.35%

O=C1CCCc2[nH]c(=O)ccc21
inactive: [1] 13% | [2] -3.1% | [3] 0% | [4] -7.95% | [5] 0.3% | [6] 9.9%

CC1(C=O)C(=O)CCC2(C)C3CC(=O)OC3CCC12 (centres undefined)
inactive: [1] -35% | [2] -10.1% | [3] -10.8% | [4] -20.3% | [5] -17.7% | [6] -27.1%

CNC(=O)SCC(N)C(=O)O (centres undefined)
inactive: [1] 1.25% | [2] -4.85% | [3] -8.3% | [4] -16.4% | [5] -0.9% | [6] 2%

COc1ccc(NC(=O)CC(=O)NN)cc1
inactive: [1] -5.4% | [2] -0.05% | [3] 3.4% | [4] -1.5% | [5] -9.55% | [6] 9.2%

C/C(=C1\SC(=S)N(C2OC(CO)C(O)C(O)C2O)C1=O)c1ccco1 (centres undefined)
inactive: [1] -14% | [2] -9.3% | [3] -33.2% | [4] -0.85% | [5] -3.3% | [6] -32.9%

O=C(c1ccccc1)c1cccc(C(=O)c2ccccc2)n1
inactive: [1] -7.5% | [2] -12.7% | [3] -17.7% | [4] 1.9% | [5] -13.8% | [6] -8.55%

CCCCCCOC(=O)NC1c2ccccc2Oc2ccccc21
inactive: [1] -0.35% | [2] 7.15% | [3] 10.1% | [4] -7.2% | [5] 7.45% | [6] 3.15%

C=C(C/C(=C/S(C)=O)c1ccccc1)c1ccccc1 (centres undefined)
inactive: [1] 43.9% | [2] 12.3% | [3] 18.7% | [4] 29.6% | [5] 20.9% | [6] 34.4%

OCC(O)C(O)C(O)C(O)C(O)C(O)CO (centres undefined)
inactive: [1] 1.8% | [2] 3.65% | [3] 7.35% | [4] 5.75% | [5] -1.2% | [6] 3.35%

CC[C@]1(O)C(=O)OCc2c1cc1n(c2=O)Cc2cc3c(N)cccc3nc2-1
inactive: [1] 16.1% | [2] 14% | [3] 9.75% | [4] -0.25% | [5] 14.2% | [6] 45%

[O-]/[N+](=C\c1ccc(OCc2ccccc2)cc1)c1ccccc1
inactive: [1] 16.5% | [2] -18.4% | [3] -20.7% | [4] -2.65% | [5] -4.25% | [6] -13.5%

CC1=C2N3C[C@@H](n4c(=O)n(C)c(=O)n43)C23CCC1n1c(=O)n(C)c(=O)n13
inactive: [1] -7.1% | [2] -0.85% | [3] 17.9% | [4] 7% | [5] -7.9% | [6] -9.95%

COc1ccc(CC(=O)NCCc2ccc(OC)c(OC)c2OC)cc1
inactive: [1] 8.95% | [2] -34.7% | [3] -30% | [4] 8.3% | [5] -10.7% | [6] -32.8%

O=C(NO)c1ccc([N+](=O)[O-])cc1
inactive: [1] 58.2% | [2] 31.1% | [3] 46.3% | [4] 7.05% | [5] 17.8% | [6] 22.2%

CC(=O)C(C(C)=O)[N+](=O)[O-].CC(=O)C(C(C)=O)[N+](=O)[O-].[Cu]
inactive: [1] 17.1% | [2] -2.95% | [3] -6.75% | [4] -40.5% | [5] 23.6% | [6] 10.6%

OC/C(Cc1cccc(O)c1)=C(/CO)Cc1cccc(O)c1
inactive: [1] 5.5% | [2] 7.3% | [3] 6.7% | [4] 3.45% | [5] 10.4% | [6] 8.8%

CC1(C)COC(CCl)OC1
inactive: [1] 27.1% | [2] 17.9% | [3] 11.3% | [4] -16.5% | [5] 1.95% | [6] 30.9%

CCCC(NC(=O)OCc1ccccc1)C(=O)NCC(=O)O (centres undefined) (Cbz-[ξNva]-Gly-OH)
inactive: [1] 24.6% | [2] 7.2% | [3] 6.05% | [4] 23.4% | [5] 8.7% | [6] 8.55%

O=C(COc1cc(Cl)ccc1Cl)NCc1ccc(Cl)cc1
inactive: [1] 15.2% | [2] 2.1% | [3] 12.6% | [4] 10.1% | [5] 34.1% | [6] 14.8%

CC(NC(=O)N(C)C)NC(=O)N(C)C
inactive: [1] -17.9% | [2] -22.3% | [3] -5.15% | [4] -5.85% | [5] -0.9% | [6] -4.95%

COC(=O)C1=C(C)NC(C)=C(C(=O)OC)C1c1ccc(NC(C)=O)cc1
inactive: [1] 4.7% | [2] -3.7% | [3] 13.3% | [4] -6.25% | [5] 5.25% | [6] 10.9%

C=C1CCCC(C)(C)C1CC/C(C)=C/CC/C(C)=C/CO (centres undefined)
inactive: [1] -0.75% | [2] -1.45% | [3] 12.7% | [4] 8.4% | [5] 8.75% | [6] 12.1%

CCOc1ccc(/C=C2N=C(/C=C/c3ccccc3)OC\2=O)cc1
inactive: [1] 19% | [2] 14.8% | [3] 19.1% | [4] 16.6% | [5] 3.2% | [6] 3.75%

[O-][n+]1cscc1-c1nc2ccccc2[nH]1
inactive: [1] 7.45% | [2] -13.2% | [3] -2.95% | [4] 10.2% | [5] -7.8% | [6] -7.5%

CC(=O)/C(=N/O)C(C)C
inactive: [1] 4.6% | [2] -3.5% | [3] 6.35% | [4] -0.35% | [5] -0.45% | [6] 2.8%

O=[N+]([O-])c1ccc(N/N=C/C(Br)(Br)Br)c([N+](=O)[O-])c1
inactive: [1] -5.85% | [2] -0.65% | [3] -21.2% | [4] -11.9% | [5] -14.4% | [6] -27.9%

Clc1ccccc1NCSC1=NCCS1
inactive: [1] 5.95% | [2] -15.8% | [3] 3.9% | [4] -19.6% | [5] -3.85% | [6] 20.8%

Cn1c(=O)c(C(=O)NC(=O)OCc2ccccc2)cn(CCSCCOC(=O)NCCCCCCNC(=O)OCCSCCn2cc(C(=O)NC(=O)OCc3ccccc3)c(=O)n(C)c2=O)c1=O
inactive: [1] -3.1% | [2] -21.1% | [3] -6.35% | [4] -0.95% | [5] -5.15% | [6] -16.5%

FC1=C2C3CCC(C3)C2C1(F)F (centres undefined)
inactive: [1] 12.1% | [2] 4.1% | [3] 20.1% | [4] 16.9% | [5] 2.7% | [6] 17.1%

CCCCC(C(C)=O)C(=O)CC (centres undefined)
inactive: [1] 26.4% | [2] -25% | [3] 8.8% | [4] -23.2% | [5] -20.5% | [6] 13.1%

CN(C)Cc1cc(C=O)cc(CN(C)C)c1O
inactive: [1] 10.3% | [2] 4.6% | [3] -29.2% | [4] 13.4% | [5] 10.7% | [6] 5.8%

Cc1ccc(S(=O)(=O)Nc2ccc(C(=O)NC(CCC(=O)O)C(=O)O)cc2)cc1 (centres undefined)
inactive: [1] 3.3% | [2] 2.95% | [3] -8.05% | [4] -2.45% | [5] -1.5% | [6] 13.7%

COc1ccc(/C=C/c2cnc3ccccc3n2)cc1OC
inactive: [1] 28.8% | [2] -4.55% | [3] 58.4% | [4] 25.8% | [5] 45.4%
active: [6] 81%

O=[N+]([O-])c1ccc2nc[nH]c2c1
inactive: [1] 48.8% | [2] 4.9% | [3] -6.4% | [4] 25.5% | [5] -0.2% | [6] 43.1%

CCCCCCCCCCCCCCCC[N+]1(C)CCC[N+](C)(CCCCCCCCCCCCCCCC)CC1 (centres undefined)
inactive: [1] -5.25% | [2] -21% | [3] -2.65% | [4] -22.6% | [5] -8.4% | [6] -0.1%
